# Results published in PubChem BioAssay (Tox21).
# The source made the active and inactive calls. Calls come from the whole dose curve. Numbered stars: 1 amine (or outer) side, 2 acyl side, 3 side chain; on linkers, the order of the positions; unused ones are H or OH. Bridge positions count the residues as written; N and C are the ends. Square brackets hold non-standard residues; d marks the D form. Peptide text beside a SMILES is read from it. I, II: the chains in the order shown. Actinocin(9to1) = Cc1c2oc3c(C)ccc(C(=O)[*:1])c3nc-2c(C(=O)[*:2])c(N)c1=O; NMeV = CN[C@H](C(=O)O)C(C)C; Sar = CNCC(=O)O
# Biological target: Gonadotropin-releasing hormone receptor (Homo sapiens) (UniProt P30968)
# Sequence (P30968 whole entry, looked up): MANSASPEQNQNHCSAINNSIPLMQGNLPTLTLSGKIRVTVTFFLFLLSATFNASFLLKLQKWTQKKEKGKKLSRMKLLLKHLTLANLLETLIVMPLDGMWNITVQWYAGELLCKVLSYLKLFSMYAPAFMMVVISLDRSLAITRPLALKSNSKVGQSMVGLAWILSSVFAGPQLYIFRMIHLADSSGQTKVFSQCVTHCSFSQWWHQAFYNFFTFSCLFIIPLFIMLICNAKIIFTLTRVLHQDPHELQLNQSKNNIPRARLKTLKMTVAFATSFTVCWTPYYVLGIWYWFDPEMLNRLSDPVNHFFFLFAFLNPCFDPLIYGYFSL
# Assay: Human gonadotropin-releasing hormone receptor (GnRHR) small molecule agonists, calcium flux assay in GnRHR-HEK293 cells (AID 1920063); note: nearly all actives have a fitted effect of over 35% in size
# Details: calcium flux fluorescence, agonist mode; series mostly up to 57.6 µM; activity change: at the top concentration
# Text: National Center for Advancing Translational Sciences [NCATS]
# Division of Preclinical Innovation [DPI]
# U.S. Environmental Protection Agency [EPA]
# National Institutes of Environmental Health Sciences [NIEHS]
# National Toxicology Program [NTP]
# U.S. Food and Drug Administration [FDA]
# Gonadotropin-releasing hormone receptor (GnRHR) is a G-protein-coupled receptor (GPCR) and acts (through phospholipase C) to increase intracellular inositol trisphosphate and then release intracellular calcium stores. Cell-based GnRHR-Hek293 calcium influx assay is using HEK293 cells that have been genetically engineered to express the human GnRHR, which activity can be measured by calcium signaling. A compound/drug can activate (agonist) GnRHR that can be monitored by levels of intracellular calcium.
# GnRHR-HEK293 cells developed by Codex Corp contain human GnRHR reporter gene, which was stably integrated into HEK 293 cells. The compound activation can be detected by fluorescence intensity via calcium flux assay. This cell line has been used to screen the Tox21 10K compound library to identify GnRHR agonists.
# GnRHR-Hek293 cells were dispensed at 1500cells/4uL/well in 1536-well black wall/clear bottom plates using a multidrop dispenser. After the assay plates were incubated at a 37 C/5% CO2 incubator for 18 hours, 4 uL of Calcium Dye Solution was added to each well. The plates were incubated at 37 C for 1 hour. For agonist mode, 23 nL of compounds dissolved in DMSO, positive controls or DMSO only was transferred to the assay plate by a pin tool station. The fluorescence intensity in the plates was measured using FDSS 7000EX kinetic plate reader with a filter set of Ex/Em=480/540 for 3 min at 1 sec intervals. Each test compound was measured at 15 concentrations and in triplicates.
# % is set by controls: 0 for no effect and ±100 for the full control effect; potency is the fitted concentration of half-maximal effect.
SMILES,activity change,Potency
CCCCCCCCCC(C)=O,0.453% (inactive),–
O=C1OC(=O)c2c(Cl)c(Cl)c(Cl)c(Cl)c21,–,inactive
OCCc1ccccn1,-0.344% (inactive),–
N#CC1(c2ccc(F)cc2)CCC(=O)CC1,"0.0779% [at 26.4 µM, stronger effect = higher value] (inactive)",–
N=C(N=C(N)N)N1CCOCC1,"0.121% [at 26.4 µM, stronger effect = higher value] (inactive)",–
C=CCCCCCCCCC(=O)OCCCC,-0.147% (inactive),–
"Cc1c2oc3c(C)ccc(C(=O)N[C@@H]4C(=O)N[C@H](C(C)C)C(=O)N5CCC[C@H]5C(=O)N(C)CC(=O)N(C)[C@@H](C(C)C)C(=O)O[C@@H]4C)c3nc-2c(C(=O)N[C@@H]2C(=O)N[C@H](C(C)C)C(=O)N3CCC[C@H]3C(=O)N(C)CC(=O)N(C)[C@@H](C(C)C)C(=O)O[C@@H]2C)c(N)c1=O (I: T[dV]P[Sar][NMeV] / II: T[dV]P[Sar][NMeV]; ester I:1-I:C, II:1-II:C; linker I:N-II:N via Actinocin(9to1))",–,inactive
CC(C(=O)O)c1cccc(C(=O)c2ccccc2)c1 (stereo not given),–,inactive
NCc1cccc(CN)c1,–,inactive
COC(=O)c1ccc([N+](=O)[O-])cc1,-1% (inactive),–
CC(C)c1ccccc1O,-0.12% (inactive),–
CC(C)(C)c1ccc(S)cc1,-0.746% (inactive),–
C=CCCCCCCCCCCCCCCCC,"0.969% [at 5.22 µM, stronger effect = higher value] (inactive)",–
O=C1NC2NC(=O)NC2N1 (stereo not given),-0.42% (inactive),–
C[N+](C)(CCOc1ccccc1)Cc1cccs1,"0.869% [at 26.4 µM, stronger effect = higher value] (inactive)",–
Cc1ccc(N(C)C)cc1,–,inactive
COCCCOc1cc(C[C@@H](C[C@H](N)[C@@H](O)C[C@H](C(=O)NCC(C)(C)C(N)=O)C(C)C)C(C)C)ccc1OC,"-1.15% [at 26.4 µM, stronger effect = higher value] (inactive)",–
CO[Si](CCCNCCN)(OC)OC,–,inactive
CCCCCCCCCOS(=O)(=O)O,0.604% (inactive),–
C=CCCCCCCCCCCCC,-0.939% (inactive),–

SMILES,activity change,Potency
CCN(Cc1cccc(S(=O)(=O)O)c1)c1ccccc1,-0.473% (inactive),–
O=C(O)CSCC(=O)NC1CCSC1=O (stereo not given),"-0.133% [at 26.4 µM, stronger effect = higher value] (inactive)",–
CCCCc1ccc2cccc(S(=O)(=O)O)c2c1,-0.0763% (inactive),–
CCCCCCCCCCCCCCO,–,inactive
COC(=O)c1cc(Cl)ccc1NS(=O)(=O)C(F)(F)F,"0.329% [at 26.4 µM, stronger effect = higher value] (inactive)",–
CCCCCCCCCCCC[N+](C)(C)CCCS(=O)(=O)[O-],1.17% (inactive),–
O=C(O)c1cc2ccccc2cc1O,–,inactive
Cc1ccc(S(=O)(=O)NC(=O)NC2CCCCCCC2)cc1,"-1.18% [at 26.4 µM, stronger effect = higher value] (inactive)",–
O=C(O)c1cc(=O)c2c(OCC(O)COc3cccc4oc(C(=O)O)cc(=O)c34)cccc2o1,–,inactive
O=C1CC[C@H](C(=O)N2CCCCC2)N1,"-1.61% [at 26.4 µM, stronger effect = higher value] (inactive)",–
OCCCCl,1.22% (inactive),–
NC[C@H](O)c1ccc(O)c(O)c1,–,19 µM (active)
Cn1cc(S(C)=O)c(=O)c2ccc(F)cc21 (stereo not given),"-0.0919% [at 26.4 µM, stronger effect = higher value] (inactive)",–
Clc1ccccc1-c1nc(-c2ccncc2)no1,"-0.578% [at 26.4 µM, stronger effect = higher value] (inactive)",–
COC(=O)c1cc(Cl)ccc1OC,"-0.882% [at 26.4 µM, stronger effect = higher value] (inactive)",–
CCCC/C=C\CCCCCCCCCC=O,1.97% (inactive),–
O=C(O)c1cc(C(=O)O)cc([N+](=O)[O-])c1,-0.424% (inactive),–
CC(C)(C)c1ccc(O)c(O)c1,–,inactive
CC(=O)O[C@@H]1C[C@@H]2CC[C@@]1(C)C2(C)C,-0.811% (inactive),–
CC(=O)OCc1ccco1,–,inactive
